# Source: PubChem
# CtBP-E1A inh: inhibitors of CtBP/E1A interaction; AID 651724; AlphaScreen GST-E1A/His-CtBP binding, 1536-well; hits give low values; 340,000 tested, 0.49% active; activity change, % (test concentration not listed); in the data active = activity change below about -65%; inconclusive = mostly about -30% to -63%; also: % is scaled to controls: 0 for no effect and ±100 for the full control effect
#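 Protein mix (5X: 125 nM each GST-E1A, His-CtBP) was incubated with pinned compound 2 h at 37 deg C in dark, in 50 mM Tris pH 8.0 buffer with 300 mM NaCl. Glutathione donor and nickel acceptor beads followed; AlphaScreen signal read after 1 h.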
# RORg inh: ROR gamma (mouse) transcription inhibition. P51450. Drosophila S2 Gal4-RORgamma UAS-luciferase reporter, 20 h. Potency, µM (series often up to 53.6 µM), for the others: at the top dose activity change, negative = inhibition, most hits filed as inhibitors. 310,000 tested, 5.4% active. AID 2551; also: potency is read from the fitted curve at half-maximal effect; % is scaled to controls: 0 for no effect and ±100 for the full control effect; nearly all actives have a fitted effect of over 60% in size
#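 ROR gamma transcriptional activity was tracked as Gal4-UAS luciferase output in stably transfected Drosophila Schneider cells, with compound added 1 hr before 700 uM copper sulfate induction and a 20 hr ambient-temperature incubation.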
# MBNL1-CUG inh: MBNL1-poly(CUG) RNA binding inhibition; 280,000 tested, 0.036% active; Q9NR56; Potency, µM (doses to about 57.5 µM), inactives show at the top dose activity change, negative = inhibition, hits mostly inhibitors; TR-FRET MBNL1-His/biotin-(CUG)12 binding, 665/545 ratio; active = well fitted inhibition curve with a large enough effect in the signal ratio, with a control signal flat, not every such curve was filed as active; inconclusive = small, poorly fitted or top-dose-only effect, or effect the other way, or a change in a side signal; inactive = no such curve, though single readings can be large or run the other way; the % refers to the signal ratio; also: potency is read from the fitted curve at half-maximal effect; % is scaled to controls: 0 for no effect and ±100 for the full control effect
# Target sequence (Q9NR56 whole entry, looked up): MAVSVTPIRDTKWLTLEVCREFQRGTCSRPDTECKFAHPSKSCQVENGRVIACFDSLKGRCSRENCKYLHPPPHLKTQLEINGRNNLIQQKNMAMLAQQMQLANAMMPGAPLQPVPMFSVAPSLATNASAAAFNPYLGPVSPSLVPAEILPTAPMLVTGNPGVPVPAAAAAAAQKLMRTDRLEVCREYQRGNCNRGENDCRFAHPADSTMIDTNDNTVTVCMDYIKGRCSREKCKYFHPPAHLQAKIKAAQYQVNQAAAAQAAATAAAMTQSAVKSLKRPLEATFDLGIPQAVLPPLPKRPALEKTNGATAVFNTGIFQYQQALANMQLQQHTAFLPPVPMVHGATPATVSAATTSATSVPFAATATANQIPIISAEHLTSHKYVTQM
#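 Compounds (final 92 nM to 58 uM) are added to His-tagged MBNL1 and biotin-(CUG)12, then terbium anti-His antibody and streptavidin-XL665 (5 nM final). After 60 min at room temperature, the 665/545 nm ratio is read.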
# CBFb RUNX1 block: inhibitors of human CBF-beta and RUNX1 interaction | Potency, µM (doses to about 59.8 µM), for inactives: at the highest dose activity, negative = inhibition, most hits filed as inhibitors | Q01196+Q13951 | AlphaScreen CBFb-His/RUNX1-biotin binding, biochemical | 230,000 tested, under 10 active; also: % of control where 0% means no effect
#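 Compounds were screened at multiple concentrations against a preformed CBF-beta(His)/RUNX1(biotin) complex (30 nM of each) for 15 min at room temperature, followed by 90 min with nickel and streptavidin beads and AlphaScreen reading.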
# Gal4-VP16 FLuc: inhibits Gal4-VP16 luciferase reporter, ROR gamma counter-screen; Drosophila S2 Gal4-VP16 UAS-luciferase, luminescence, 20 h; Potency, µM (titrated, usually from 53.6 µM), inactives show top-dose activity, negative = inhibition, actives largely listed as inhibitors; 310,000 tested, 3.5% active;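 also: Gal4-VP16 expression switched on by copper sulfate through the metallothionein promoter; potency is read from the fitted curve at half-maximal effect; % is scaled to controls: 0 for no effect and ±100 for the full control effect; nearly all actives have a fitted effect of over 50% in size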
# Six1-Eya2 inh: inhibitors of human Six1/Eya2 interaction | 360,000 tested, 0.56% active | Q15475+O00167 | AlphaScreen GST-Six1/His-Eya2 binding, biochemical; hits give low values | activity change, % (concentration not given with the values) | AID 651725; in the data active = activity change below about -65%; inconclusive = mostly about -30% to -63%; also: % is scaled to controls: 0 for no effect and ±100 for the full control effect
#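 GST-Six1 + His-Eya2 (5X stock: 250/500 nM); Tris pH 8.0, 300 mM NaCl, 0.05% BSA, 0.02% Tween 20; GSH donor/Ni acceptor beads; 1 h 37 °C dark; AlphaScreen readout.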
# * = called active by the depositor; ? = inconclusive; . = no result given. Hits are enriched below; roughly 5.5% of the tested compounds scored in any of these assays. Unless noted, calls follow the shape of the dose curve; as a rule, active = well fitted curve in the direction sought with a large enough effect; inconclusive = small, poorly fitted or top-dose-only effect, or another doubt; inactive = no such curve, though single readings can be large; an effect the other way counts as inactive or inconclusive.
SMILES,CtBP-E1A inh,RORg inh,MBNL1-CUG inh,CBFb RUNX1 block,Gal4-VP16 FLuc,Six1-Eya2 inh
CC1OC(=O)c2cc3ccccc3nc21 (centres undefined),3.5,.,.,.,.,-11.9
COc1cc2c(cc1OC)C(c1cc(Br)ccc1F)N(C(=O)CCl)CC2 (centres undefined),.,7.94µM*,-0.5%,.,?,-0.3
CCN(Cc1nc2ccccc2c(=O)[nH]1)C(=O)COc1ccccc1Cc1ccccc1,-2.2,.,.,.,.,-5.5
O=C(O)CN1C(=O)C(=O)N(Cc2cccc(F)c2)C1=O,2.8,9.3%,3.2%,.,6.7%,7.2
Cc1ccc(NC2=C/C(=N/S(=O)(=O)c3cccs3)c3ccccc3C2=O)cc1,-29.6,10µM*,-10.0%,-27.0%,6.31µM*,?
CCc1nnc(NC(=O)c2ccc3ccccc3n2)s1,-14.7,3.1%,.,6.2%,-1.6%,-16.0
CC(CCc1ccccc1)NC(=O)COC(=O)c1ccc(S(C)(=O)=O)c([N+](=O)[O-])c1 (centres undefined),-13.3,10µM*,.,-10.0%,?,-11.1
Cc1cc(-c2ccccc2)n2ncc(-c3ccccc3)c2n1,2.2,?,?,?,10µM*,24.4
CCn1cc(/C=C(\NC(=O)c2ccc(OC)cc2)C(=O)N2CCOCC2)c2ccccc21,-0.5,5.3%,-1.7%,.,-6.5%,2.8
OC1CCN(Cc2ccc(OCc3ccccc3)cc2)CC1,1.4,10µM*,1.3%,.,?,-1.3
Cc1oc2c(O)c(O)ccc2c(=O)c1-c1cnn(-c2ccccc2)c1,?,21.6%,-7.0%,-15.6%,5.4%,?
O=C(CNC(=O)c1ccc2c(c1)OCO2)N/N=C/c1cc(Br)ccc1O,-18.2,20µM*,12.0%,.,?,-17.9
CC(=O)c1sc(NC(=O)CCS(=O)(=O)c2ccc(C)cc2)nc1C,7.0,.,.,.,.,5.2
CC(Oc1ccccc1)C(=O)N1CCN(c2ccc(N3CCOCC3)nn2)CC1 (centres undefined),-13.8,.,.,.,.,3.5
Cc1cc(C)nc(Nc2ncc(O)n2-c2ccc(C)c(C)c2)n1,-4.0,-25.0%,3.6%,6.4%,5.7%,4.3
COc1ccc(OC)c(Nc2nc(NCCCN(C)C)nc(N)c2[N+](=O)[O-])c1,?,10µM*,?,-8.3%,10µM*,?
COc1ccc(OC)c(NC(=O)c2cccc(N3C(=O)C4C5C=CC(C6CC56)C4C3=O)c2)c1 (centres undefined),.,?,-5.5%,.,-17.2%,-5.6
COCCn1c(COc2ccc(C)cc2)nc2ccccc21,0.3,11.2µM*,-3.3%,0.5%,-15.8%,4.5
Cc1cccc(-n2ncc3c(=O)[nH]c(SCC(=O)N4CC(=O)Nc5ccccc54)nc32)c1,.,.,.,.,.,9.6
COC(=O)C(C(=O)Nc1nc2ccccc2s1)C1CCCC1 (centres undefined),.,-5.8%,-6.1%,4.6%,1.8%,-1.3
COc1ccc(/C=N/OCC(=O)Nc2cc(C)on2)cc1OC,-4.3,-19.2%,-1.0%,-0.6%,-9.8%,2.6
Cc1c(Cl)cccc1NC(=S)NNc1ncc(C(F)(F)F)cc1Cl,-6.2,15.8µM*,-5.6%,1.0%,?,-4.3
COc1ccc2c(c1)-c1nc(/N=C/c3ccc(O)cc3)sc1CC2,6.8,-0.7%,-4.3%,-6.8%,?,0.0
O=c1c2ccc(Cl)cc2[nH]c(=S)n1CCCN1CCOCC1,-19.7,7.94µM*,-4.7%,11.1%,?,-14.8
COc1ccc(-n2c(C)nnc2SCC(=O)N2CCOCC2)cc1,8.7,-16.0%,-2.4%,.,15.6%,3.3
SMILES,CtBP-E1A inh,RORg inh,MBNL1-CUG inh,CBFb RUNX1 block,Gal4-VP16 FLuc,Six1-Eya2 inh
O=C(C[C@@H]1C/C=C/CCCC(=O)O[C@H](c2ccccc2)CNC1=O)NCCO,1.4,.,.,.,.,10.6
Cn1ccnc1C(O)(c1nnc(-c2ccccc2)o1)C(F)(F)F (centres undefined),2.5,7.08µM*,-5.9%,-1.6%,?,-6.5
CCOC(=O)N1CCC(=NNC(=O)c2ccc(O)cc2)CC1,-2.2,8.91µM*,-3.9%,-2.7%,?,-0.7
Clc1ccc(/C=N/NC(=Nc2ccccc2)c2ccccn2)c(Cl)c1,-29.4,12.6µM*,4.8%,?,?,?
O=C(NCc1ccc2c(c1)OCO2)c1ccc2c(c1)OCO2,0.9,23.9%,-2.1%,11.8%,-3.1%,2.8
Cc1cc([N+](=O)[O-])ccc1NC(=S)NC(=O)C(c1ccccc1)c1ccccc1,-11.3,7.94µM*,5.6%,-26.9%,10µM*,?
Oc1c(N=Nc2ccccc2)sc2ccccc12,-24.4,-41.9%,?,.,?,?
O=C(N/N=C/c1ccc([N+](=O)[O-])o1)c1cc(-c2cccc(Br)c2)nc2ccccc12,-2.7,3.16µM*,13.3%,-2.6%,?,-7.6
CC1CCN(C(=O)c2[nH]cnc2C(=O)N2CCN(C(=O)OC(C)(C)C)CC2)CC1,8.1,.,.,.,.,1.8
Cc1ccc(SCCC(=O)NNC(=O)c2ccccc2F)cc1,7.9,.,.,.,.,-2.6
CCC(C)n1c(SCC(=O)NC(=O)c2cccn2C)nc2ccccc2c1=O (centres undefined),-15.9,14.1µM*,7.5%,-24.2%,?,-20.1
O=C(N/N=C/c1cccn1-c1ccc([N+](=O)[O-])cc1)c1cccnc1,-7.1,?,?,-9.2%,10µM*,-10.3
COc1ccc(-n2c(C(C)n3nc(C)c([N+](=O)[O-])c3C)n[nH]c2=S)cc1 (centres undefined),2.3,4.6%,3.6%,-3.9%,-16.0%,0.7
S=C(Nc1ccccc1)Nc1ccc(Br)cc1,-6.0,?,.,13.8%,?,-2.9
COc1cc(N2CCCC2)c(OC)cc1/C=C(/C#N)c1ccc(F)cc1,?,-24.8%,-14.0%,-27.5%,12.7%,-78.3*
O=C1CCc2cc(S(=O)(=O)N3CCC(C(=O)NC4CCCC4)CC3)ccc2N1,5.1,-15.3%,-11.3%,0.0%,6.2%,-5.7
CCOc1ccc(C2NC(=O)C(C#N)=C(S)N2c2ccc(C)cc2)cc1OC (centres undefined),6.4,14.1µM*,1.3%,-5.9%,?,-1.2
Cc1ccccc1OCCCCCn1ccnc1,-5.2,11.2µM*,2.5%,0.7%,-5.6%,-1.1
COc1ccc(/C(C)=N/Nc2ccc(F)cc2F)c(O)c1,-72.8*,?,-0.4%,?,-22.5%,1.4
Cc1cc(C)cc(NC(=S)N2CCN(c3ncc(C(F)(F)F)cc3Cl)CC2)c1,6.7,3.55µM*,-3.7%,16.4%,-25.7%,-7.1
CCN(CC)c1ccc(/C=N/NC(=O)c2ccc3nc[nH]c3c2)c(O)c1,-75.5*,?,?,?,-28.1%,?
